High-throughput results: PubChem BioAssay, National Center for Advancing Translational Sciences (NCATS)
In the library only some 3.4% were active in any assay of this set; here they are far more common.
PLK1 PBD block: blocks phosphopeptide binding to human PLK1 polo-box domain; Plk1 PBD binding of FITC phosphopeptide, fluorescence polarization; 360,000 tested, 2.8% active; P53350; Potency, µM, usual class: inhibitors; AID 720504; further: series mostly up to about 57 µM; nearly all actives have a fitted effect of over 65% in size
PKM2 act: increases activity of human pyruvate kinase M2; P14618; purified PKM2, Kinase-Glo ATP luminescence, activation; response scale: 0% is enzyme alone, no compound; Potency, µM (series often up to 57.5 µM), hits mostly activators; 260,000 tested, 0.34% active; further: nearly all actives have a fitted effect of over 55% in size
Target sequence (P14618 whole entry, looked up): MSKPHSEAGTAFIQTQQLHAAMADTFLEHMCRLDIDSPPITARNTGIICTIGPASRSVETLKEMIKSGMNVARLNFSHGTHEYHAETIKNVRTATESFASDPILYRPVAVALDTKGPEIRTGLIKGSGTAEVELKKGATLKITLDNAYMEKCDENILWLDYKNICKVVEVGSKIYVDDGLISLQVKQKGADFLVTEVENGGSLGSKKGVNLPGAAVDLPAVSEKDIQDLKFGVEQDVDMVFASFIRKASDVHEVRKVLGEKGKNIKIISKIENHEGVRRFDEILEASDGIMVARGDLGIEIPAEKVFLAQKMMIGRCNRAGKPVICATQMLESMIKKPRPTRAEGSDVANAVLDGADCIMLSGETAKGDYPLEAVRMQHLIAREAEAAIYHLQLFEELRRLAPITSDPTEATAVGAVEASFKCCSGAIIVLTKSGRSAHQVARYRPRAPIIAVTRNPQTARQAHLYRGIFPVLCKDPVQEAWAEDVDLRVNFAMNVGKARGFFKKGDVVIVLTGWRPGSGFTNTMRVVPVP
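ATP formation by purified human PK-M2, quantified via coupled luciferase luminescence after 1 h at room temperature with 0.1 mM ADP and 0.5 mM PEP final.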
GLS inhibitor: blocks human kidney-isoform glutaminase activity | AID 624170 | O94925 | Potency, µM (titrated, usually from 45.5 µM), actives largely listed as inhibitors | 410,000 tested, 0.21% active | GLS enzymatic activity, qHTS titration
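Read-out is an Amplex red fluorescence increase coupled through glutamate oxidase and HRP, measured before and after 30 min room-temperature incubation. hKGA is in 45 mM KH2PO4 (pH 8.2) with 0.02% Tween-20; glutamine added as 1mM solution.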
VDR inh: vitamin D3 receptor (human) inhibition | P11473 | VDR-SRC2-3 peptide fluorescence polarization, 2 h | Potency, µM, usual class: inhibitors | 400,000 tested, 0.93% active
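Compounds are added to VDR with labelled SRC2-3 coactivator peptide and held 2 h at room temperature. Inhibition of the VDR–peptide interaction is then read as a change in fluorescence polarization.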
Mito fusion act: inhibitors of mitochondrial division or activators of mitochondrial fusion; S. cerevisiae fusion-defective mutant growth rescue, CellTiterGlo 48 h; Potency, µM (series often up to 46.1 µM), most hits filed as activators; 320,000 tested, 0.23% active; AID 485298; further: nearly all actives have a fitted effect of over 45% in size
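Yeast fusion mutant, YPEG (non-fermentable carbon), compound, 48 h at 37C non-permissive; CellTiterGlo added, 10 min RT, luminescence read. Rescued growth = division inhibition.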
KAT2A inh: GCN5L2 (KAT2A) acetyltransferase inhibition | Q92830 | GCN5L2 HAT assay, ThioGlo1 CoA-SH fluorescence | Potency, µM (top dose mostly 58.9 µM), actives largely listed as inhibitors | 390,000 tested, 0.21% active
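GCN5L2 (20 nM) in 50mM HEPES pH 7.5, 0.1mM EDTA, 0.01% Tween-20 preincubated 15 min with compounds at room temperature. Reaction started with H3(1-25) 75uM, acetyl-CoA 70uM, ThioGlo1 50uM; CoA-thiol fluorescence (Ex340/Em540) read at 0 and 20 min.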
Hits are given with their value; - = inactive; ? = inconclusive; . = not tested or not shown; [ ] = remark or other dose. The call rests on the fitted dose curve; in most records, active means well fitted curve in the direction sought with a large enough effect; inconclusive means small, poorly fitted or top-dose-only effect, or another doubt; inactive means no such curve, though single readings can be large; an effect the other way counts as inactive or inconclusive.

SMILES	PLK1 PBD block	PKM2 act	GLS inhibitor	VDR inh	Mito fusion act	KAT2A inh
O=C(O)c1ccc(Nc2cc(Cl)c3nonc3c2[N+](=O)[O-])cc1	4.7µM	.	-	20µM	-	-
Cc1cc(NC(=O)C(C)(C)Oc2ccc(Cl)cc2)cc(-c2nc3ncccc3o2)c1O	.	.	-	-	.	-
CCOc1ccc(/C=C/C(=O)c2ccccc2)cc1OC	-	-	-	79.4µM	-	-
COc1cccc(CN(C(=O)c2ccc([N+](=O)[O-])cc2)C2CCS(=O)(=O)C2)c1 (stereo not drawn)	11.9µM	.	-	?	-	-
O=C(CSc1nc2nc(-c3cccs3)cc(C(F)(F)F)c2c(=O)[nH]1)Nc1c(F)c(F)c(F)c(F)c1F	34µM	-	-	-	-	-
COc1ccc(NC(=O)C2Cc3c(-c4cccc(C(N)=O)c4)ccnc3O2)cc1 (stereo not drawn)	-	.	-	.	.	.
ClN=C1C=CC=CC1=NCl	10.6µM	.	10µM	.	.	.
CO[C@@]1(NC(=O)CSC[C@@H](N)C(=O)O)C(=O)N2C(C(=O)O)=C(CSc3nnnn3C)CS[C@@H]21	.	.	-	.	.	.
COc1ccccc1CNC(=O)CC(NS(=O)(=O)c1ccc(C)cc1)c1ccco1 (stereo not drawn)	27µM	-	-	?	-	-
CC(=O)Nc1ccc2c(c1)C(C)(C)C(C)N2C (stereo not drawn)	-	-	-	44.7µM	-	-
CC(=Nc1ccccc1N)c1c(C)cc(=O)n(O)c1O	.	.	.	-	.	-
CCCNC(=O)C1(C)CCCN(Cc2cccc(Oc3ccccc3)c2)C1 (stereo not drawn)	-	.	-	.	.	.
CCOC(=O)c1ccc(S(=O)(=O)N2CCN(C)CC2)cc1	-	-	-	-	-	3.5µM
N=C1/C(=C\c2ccc(OC(=O)c3ccccc3)cc2)C(=O)N=C2SC(N3CCOCC3)=NN12	24µM	-	-	-	-	?
N#CC1=C(S)N(c2ccccc2)C2(CCCCC2)NC1=O	-	-	-	35µM	-	-
CCOC(=O)C(C#N)=C1CCN(Cc2ccccc2)CC1	-	.	-	-	-	-
COc1ccc(CC(=O)N[C@@H]2c3cc(OC)c(OC)cc3C[C@H]2O)cc1	-	.	-	-	.	-
O=C(Cc1ccc(Br)cc1)Nc1ccc(S(=O)(=O)NCC2CCCO2)cc1 (stereo not drawn)	23.8µM	-	-	?	-	-
Cn1c(=O)c(=O)n(C)c2cc(S(=O)(=O)NCc3ccc(Cl)cc3)ccc21	11µM	-	?	?	-	-
COc1ccccc1NC(=S)NC(=O)/C=C/c1ccco1	?	-	-	?	-	-
CC1(C)Cc2cccc(OCC(=O)NCCOc3ccccc3)c2O1	21µM	-	?	?	-	-
CSC1=NSC2=NC(=O)/C(=C\c3coc4ccccc4c3=O)C(=N)N12	26.7µM	-	-	?	-	-
CCc1nnc(NS(=O)(=O)c2ccc(NCc3ccccc3O)cc2)s1	-	-	-	?	-	-
S=c1[nH]nc(-c2cccs2)n1/N=C/c1c(Cl)cccc1Cl	6.7µM	-	-	?	-	-
COCOc1cc(OC)ccc1C(=O)/C=C/c1cccc(C(F)(F)F)c1	.	.	.	28µM	.	.
SMILES	PLK1 PBD block	PKM2 act	GLS inhibitor	VDR inh	Mito fusion act	KAT2A inh
N[C@H]1CN(c2c(F)cc3c(=O)c(C(=O)O)cn(C4C[C@@H]4F)c3c2Cl)CC12CC2 (stereo partly drawn)	.	.	-	.	.	.
O=C(CCS(=O)(=O)c1ccc2c(c1)NC(=O)CS2)NCCc1ccccc1	-	-	-	-	-	-
c1ccc(COc2ccc(-c3cc4nc(NCCN5CCOCC5)ccn4n3)cc2)cc1	-	.	-	.	.	.
CNC(=S)NCCc1cc2c(OC)ccc(OC)c2[nH]c1=O	19µM	-	-	?	-	-
COc1ccc(C(O)c2ncc(-c3ccc4ccccc4c3)[nH]2)cc1 (stereo not drawn)	-	.	-	.	.	.
Cc1cc(C)c(C(=O)NCCCN2CCOCC2)c(C)c1	-	-	-	-	-	-
CC(Oc1ccc2cc(-c3ccccc3)c(=O)oc2c1)C(=O)NCC1CCC(C(=O)O)CC1 (stereo not drawn)	-	-	-	?	-	32µM
CC[C@]12c3[nH]c4cc(-c5ccco5)ccc4c3CCN1C(=O)[C@@H](CC(=O)NC/C=C(\C)CCC=C(C)C)C[C@@H]2C(=O)N1CCN(C(=O)c2ccco2)CC1	23.8µM	.	-	-	.	-
COC(=O)NC1CCS(=O)(=O)C1 (stereo not drawn)	-	-	-	-	-	-
Cc1cccc(C(=O)n2c(=S)nc3cc(C)ccn32)c1	21µM	-	-	-	-	-
Cc1cccc(N2CCN(C(=O)COc3cccc4c3OC(C)(C)C4)CC2)c1C	?	-	-	-	16µM	?
O=C(Nc1cccc(C(F)(F)F)c1)c1ccc2sc([C@H]3C[C@H](O)[C@@H](CO)O3)nc2c1	-	.	-	.	.	.
O=C(/C=C/c1ccc([N+](=O)[O-])cc1)NCCc1ccccc1	16.8µM	-	-	?	-	-
O=C(NC1CCCCC1c1ccccc1)c1ccccc1 (stereo not drawn)	-	.	-	-	.	.
S=C(NCCc1cccc(Cl)c1)NC1CCCCC1	-	-	-	-	-	-
CCOC(=O)c1ccc2nc(C(F)(F)F)[nH]c(=O)c2c1	27µM	-	-	-	-	-
COc1ccc(CCNC(=O)c2cccc(Nc3nc4ccccc4nc3-n3nc(C)cc3C)c2)cc1OC	.	.	-	-	.	-
Cc1cccc(C(=O)NC2CCN(CC(=O)Nc3ccccc3Cl)CC2)c1	-	-	-	-	-	-
COc1ccc(C(=O)/C=C/c2ccccc2)cc1	.	.	.	25.1µM	.	-
CCCCNC(=O)C1(C)CCN1C(=O)c1cc(-c2cccs2)oc1C (stereo not drawn)	-	.	?	.	.	.
C/C(N)=C(/C#N)C(=O)CSc1ncnc2ccccc12	27µM	-	-	-	-	-
O=C(CNC(=O)c1ccc(Cl)c([N+](=O)[O-])c1)NCC1CCCO1 (stereo not drawn)	-	.	-	-	-	-
COc1ccc(Cn2c(CCC(=O)Nc3ccc(C)cc3)nc3cccnc32)cc1	24µM	-	-	-	-	-
O=C(CNC(=O)c1ccccc1F)NCCOc1ccccc1Cl	27µM	-	-	-	-	-
O=C(Nc1ccc2nc3n(c(=O)c2c1)CCCCC3)C(=O)N1CCN(c2ccc(F)cc2)CC1	6.7µM	.	?	?	-	-
SMILES	PLK1 PBD block	PKM2 act	GLS inhibitor	VDR inh	Mito fusion act	KAT2A inh
CCC1C(=O)C(C)(C)C(=O)OC1c1ccc([N+](=O)[O-])cc1 (stereo not drawn)	-	-	-	-	-	-
COc1ccc(Cc2ccccc2C(=O)O)cc1	-	.	-	-	.	.
O=C(O)c1cc2n(n1)C(C(F)(F)F)CC(c1ccccc1)N2 (stereo not drawn)	-	-	?	-	-	-
Cc1ccc(OCC2Cn3c(nc4c3c(=O)[nH]c(=O)n4C)O2)cc1C (stereo not drawn)	-	.	-	-	-	-
COc1cccc(OC)c1C(=O)NCC12CC3CC(C1)CC(CNC(=O)c1c(OC)cccc1OC)(C3)C2	-	-	-	-	-	-
Cc1ccc(C)c(-n2nnnc2SCC(=O)c2ccc3c(c2)NC(=O)CO3)c1	-	14µM	-	-	-	-
